Screen size: about 330,000 compounds; about 2,800 (0.85%) were called active. The full list was thinned out, with actives kept by preference. A number with no mark means an inactive call.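 Rule for the calls: active = mean inhibition across replicates of 60% or more, whatever share of single replicates reaches that level; inconclusive = some that reach 60%, reason not given; inactive = mean inhibition across replicates below 60%.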

The assay in a line: MITF transcriptional activity suppression – cell-based, SK-MEL-5, single point, luciferase, primary screen (AID 488899). The note with it: SK-MEL-5 TRPM1 promoter luciferase, 24 h; at 12.5 µM; stronger effect = higher value.
By inhibition is commonly meant the relative decrease from the control value, in per cent. In the case of `Cc1n[nH]c(=O)c2c1nnn2Cc1ccc(F)cc1`, the inhibition was 0.048%.

In the case of `CN(C)CC(O)COc1ccc(C(C)(C)c2ccc(OCC(O)CN(C)C)cc2)cc1` (centres undefined), the inhibition was 65.7% (active).

Regarding `CCc1ccc(OCC2c3cc(OC)c(OC)cc3CCN2C(C)=O)cc1` (centres undefined), the inhibition is -0.63%.

For `CC(=O)Oc1c(C(=O)c2nnc(C)o2)c(=O)n(Cc2ccccc2)c2ccccc12`, the inhibition was 66% (active).

On to `COc1ccc(CNCCCn2cnc3c(OCc4ccccc4)ncnc32)cc1`, for which the inhibition is -4.78%.

For the compound `CCOc1ncccc1C(=O)OCC(=O)c1c[nH]c2ccccc12`, the inhibition is 1.75%.

Consider `CCOc1ccc(CCNC(=O)COC(=O)C2CCN(S(=O)(=O)c3ccccc3)CC2)cc1OCC`, for which the inhibition is 9.54%.

With `COC(=O)Cn1cc(/C=C/[N+](=O)[O-])c2ccccc21`, the inhibition is 1.38%.

In the case of `O=S1(=O)CCC(NC(=S)SCc2ccccc2Br)C1` (centres undefined), the inhibition was 75.3% (active).

Turning to `CCCCN1CC(CO)Oc2cccc(F)c2S1(=O)=O` (centres undefined), the inhibition is 0.622%.

With `COc1ccc(C(=O)NCC(c2ccco2)N2CCc3ccccc32)cc1OC` (centres undefined), the inhibition was 5.95%.

As for `CCCc1nc2c(c(=O)c3ccccc3n2C)c(=O)n1C1CCCCCC1`, the inhibition was 73.5% (active).

For `Cc1ccc2nc(-c3ccc(Br)cc3)cn2c1`, the inhibition is 50.5%.

Regarding `CCOC(=O)c1ccccc1NC(=O)CSc1nc2c(sc(=S)n2CC)c(=O)[nH]1`, the inhibition was -3.35%.

For `Cc1ccc(-n2nc(N)c3c(=O)oc(N(C)C)nc32)cc1`, the inhibition was -8.9%.

`CN(CCc1ccccn1)C(=O)CCC1CCCN(Cc2ccccc2OC(F)F)C1` (centres undefined): the inhibition is -12.8%.

On to `COc1ccc(S(=O)(=O)/N=C2\C=C(NS(=O)(=O)c3ccccc3)C(=O)c3ccccc32)cc1`, for which the inhibition is 12.7%.

Take `COc1cccc2sc(N(CCCN(C)C)C(=O)CCS(=O)(=O)c3ccccc3)nc12`: the inhibition is 31.1%.

Consider `COCCN1C(=O)C(=O)/C(=C(/O)c2ccc(S(=O)(=O)N3CCOCC3)cc2)C1c1ccc(O)c(OC)c1` (centres undefined), for which the inhibition is -1.49%.

In the case of `CC1CCCCC1NC(=O)/C(C#N)=C/C=C/c1ccccc1[N+](=O)[O-]` (centres undefined), the inhibition is 87% (active).

As to `CCc1cc(-c2nnc(SCC(=O)NC3CC3)n2C)cs1`, the inhibition was -9%.

Consider `COC(=O)C1CC2=C(CC(C)(C)CC2=O)N(c2ccccc2)C1=O` (centres undefined), for which the inhibition is -6.85%.

Consider `CCOc1ccc(N(C)S(=O)(=O)c2cnc[nH]2)cc1`, for which the inhibition was 6.77%.

`CC(C)C[C@@H](NC(=O)[C@H]1CCCN1C(=O)Cc1ccccc1)C(N)=O`: the inhibition is 0.4%.

Regarding `CC(C)(C)CC(C)(C)NCC(O)COCCOc1ccc(Br)cc1` (centres undefined), the inhibition is 85.9% (active).

Take `CCOC(=O)c1c(NC(=O)CN2C(=O)NC3(CCC(C)CC3)C2=O)sc(C)c1CC` (centres undefined): the inhibition is 0.199%.

For `Cc1ccc(CN(CC(=O)NCC2CCCO2)S(=O)(=O)c2ccc(C)cc2)cc1` (centres undefined), the inhibition is -1.73%.

On to `COc1ccccc1-n1nnnc1SCC(=O)NC(=O)Cc1ccccc1`, for which the inhibition was 2.76%.

On to `COc1ccc(C2=NN(c3nc4ccccc4s3)C(=O)C2)cc1`, for which the inhibition is 19.7%.

With `CC(=O)NC(CC(=O)Nc1nccs1)c1ccccc1` (centres undefined), the inhibition was -5.93%.

As for `COc1cccc(CC(=NO)c2cccc(OC)c2)c1`, the inhibition is -0.084%.

Turning to `Cc1ccc(OCC(=O)Nc2ccc3oc(=O)ccc3c2)cc1C`, the inhibition was -15.4%.

`Cc1cc(C)c2nc3nc(C)cc(C)c3c(N)c2c1`: the inhibition is 69% (active).

`O=C(CN1C(=O)c2ccccc2S1(=O)=O)NC1CCCCC1`: the inhibition was 4.83%.

On to `O=C(Cn1ccc2cc(S(=O)(=O)N3CCCC3)ccc21)NCc1ccccc1`, for which the inhibition is -7.14%.

For the compound `O=C(COC(=O)c1cnccn1)Nc1ccc(Cl)cc1C(F)(F)F`, the inhibition is 8.53%.

As for `Cc1cccc(C(=O)OC(C)CN2CCN(C)CC2)c1` (centres undefined), the inhibition was -41.9%.

Consider `COc1ccc(C(=O)Nc2ccccc2C(=O)N/N=C/c2ccc(O)c(OC)c2)cc1`, for which the inhibition was 73.3% (active).

For `CCOc1ccc(NC(=O)CSc2ncnc3c2sc2ccccc23)cc1`, the inhibition was 4.52%.

With `CSc1ncc(Cl)c(C(=O)Nc2cc(C)ccc2C)n1`, the inhibition was 18.6%.

Take `Cc1ccc(-c2cn3cc(C)ccc3n2)cc1`: the inhibition is 93.3% (active).

As to `COc1ccc(-n2c(C)nn(CC3CC3)c2=O)cc1`, the inhibition is -0.556%.

In the case of `Cc1ccc(S(=O)(=O)NCc2ccc(C(=O)NC3CCC(C)CC3)cc2)cc1` (centres undefined), the inhibition is -5.23%.

Turning to `Nc1ncnc2c1cnn2C1CC(O)C(CO)O1` (centres undefined), the inhibition is -4.63%.

With `Clc1ccc(C[n+]2cc(-c3ccc(Cl)cc3)n3c2CCC3)cc1`, the inhibition is 47.5%.

For the compound `CC(=O)c1nc2ccccc2n1Cc1ccccc1`, the inhibition is 3.29%.

`Cc1cccc(-c2nc3ccc(C(=O)NCCN4CCN(C)CC4)cc3nc2-c2cccc(C)c2)c1`: the inhibition is 69.1% (active).

In the case of `COCC(=O)Nc1c(C(=O)N2CCCC2)oc2ccccc12`, the inhibition was -5.06%.

Turning to `CN1c2ccc(C=O)c3c(C=O)ccc(c23)N(C)C1(C)C`, the inhibition is 96.4% (active).

Take `COc1ccc(/C=N/Nc2ccccc2C(=O)O)cc1`: the inhibition was -4.16%.

With `COc1cc([N+](=O)[O-])ccc1NC(=O)COC(=O)CCOc1ccc(C)cc1`, the inhibition is 8.46%.

In the case of `O=C(c1cccc(S(=O)(=O)N2CCCCCC2)c1)N1CCN(Cc2ccccc2)CC1`, the inhibition was -3.86%.

As for `CCCN(CCC)S(=O)(=O)c1ccc(C(=O)NNC(=O)c2cc(OC)c(OC)c(OC)c2)cc1`, the inhibition was 4.09%.

In the case of `Cc1cccc(NC(=O)c2nnn(-c3cccc(C(F)(F)F)c3)c2N)c1`, the inhibition is -39.6%.

For `O=C(NN=Cc1ccccc1)c1ccccc1`, the inhibition was -52.5%.

Take `CN(C)CCNC(=O)Nc1cccc(Cl)c1Cl`: the inhibition was 5.71%.

In the case of `CC(Oc1ccc(Br)cc1)C(=O)NC1CCCCCC1` (centres undefined), the inhibition is -16.6%.

As for `CSCCC(NS(=O)(=O)c1ccc(C)cc1)C(=O)N(C)CC(=O)Nc1ccccc1Br` (centres undefined), the inhibition is 11.6%.

With `CCN(CC)C(=O)CN(c1cccc([N+](=O)[O-])c1)S(=O)(=O)c1ccccc1`, the inhibition was -4.33%.

Regarding `NS(=O)(=O)c1ccc(CNC(=O)c2ccc(Cl)cc2[N+](=O)[O-])cc1`, the inhibition is 10.6%.

Take `CCCOc1cccc(C(=O)Nc2nnn(CCC)n2)c1`: the inhibition is -31.2%.

Take `NN=C(NN=Cc1ccccc1)c1ccccc1`: the inhibition was -40.6%.

Regarding `CCOc1ccc(-n2c(O)c(/C=N/Nc3nc(C)cc(C)n3)c3ccccc3c2=O)cc1`, the inhibition is 67.6% (active).

`O=C(Nc1nc2ccc([N+](=O)[O-])cc2s1)c1ccc(S(=O)(=O)N2CCCc3ccccc32)cc1`: the inhibition is 75.6% (active).

For `C#CCOCCOCCOCCNc1nc(N2CCN(C(=O)CCCCCCCCCCNC(=O)[C@H](CCCCN)n3cc(C)nn3)CC2)nc(N2CCN(C(=O)CCCCCCCCCCNC(=O)[C@H](CO)n3cc(CCCSC)nn3)CC2)n1`, the inhibition was 47.5%.

In the case of `N#Cc1nc(N)nc(N(c2ccccc2)c2ccccc2)n1`, the inhibition was 10.4%.

For `CCOC(=O)N1CCN(C(=O)c2ccc3c(=O)n(CCc4ccc(OC)c(OC)c4)c(=O)[nH]c3c2)CC1`, the inhibition was 2.29%.

With `C[C@H]1CN([C@@H](C)CO)C(=O)Cc2cc(NC(=O)Cc3ccccc3)ccc2O[C@H]1CN(C)S(=O)(=O)c1cccs1`, the inhibition was 14.1%.

As to `O=C1CC(N2CCN(C(c3ccccc3)c3ccccc3)CC2)C(=O)N1` (centres undefined), the inhibition is -6.57%.

`COc1ccc(C(=O)NC(Cc2ccc(OC(=O)c3ccc(OC)cc3)cc2)C(=O)O)cc1` (centres undefined): the inhibition is 3.82%.

Regarding `CN(C)CCCN(C(=O)c1ccc(S(=O)(=O)N2CCCCCC2)cc1)c1nc2ccc(Br)cc2s1`, the inhibition was 92.8% (active).

Take `Cc1ccc(NC(=S)NC(NC(=O)Cc2cccc3ccccc23)C(Cl)(Cl)Cl)cc1` (centres undefined): the inhibition is 36%.

Take `CCCSC(=S)NC1CCS(=O)(=O)C1` (centres undefined): the inhibition was 17%.

Regarding `CCOc1cc(N2CCOCC2)c(OCC)cc1NC(=O)COc1cccc2cccnc12`, the inhibition is 83.8% (active).

In the case of `COC(=O)Cc1[nH]n(-c2nc3ccccc3s2)c(=O)c1C(C)=Nc1ccc(OC)cc1`, the inhibition is 95.4% (active).

For the compound `CCOC(=O)/C(=N\Nc1ccccc1[N+](=O)[O-])c1csc(Nc2ccccc2)n1`, the inhibition is -14.3%.

Regarding `C=C(C)C(=O)O[C@H]1C/C(C)=C\C(=O)/C=C(\C)[C@H](O)[C@@H]2OC(=O)C(=C)[C@@H]21`, the inhibition was 85.9% (active).

In the case of `Nc1ccc2c(c1)C(O)c1ccc(Cl)cc1-2` (centres undefined), the inhibition was -6.14%.

Regarding `CC(C)(C)OC(=O)NC(Cc1ccccc1)C(=O)NC(CSC1CCCCO1)C(=O)NN` (centres undefined), the inhibition was -5.98%.

For `COc1ccc(CN2CCNC(=O)C2CC(=O)NCc2cn[nH]c2-c2ccccc2)c(F)c1` (centres undefined), the inhibition is -6.25%.

As for `O=C(c1ccc2c(c1)N(Cc1ccc(F)cc1)C(=O)c1ccccc1S2(=O)=O)N1CCN(c2ccccn2)CC1`, the inhibition was 7.75%.

On to `N#CC1=C(N)Oc2cc(N)ccc2C1c1ccccc1` (centres undefined), for which the inhibition was 23.5%.

Regarding `CC(C)(C)c1nnc2sc(SCC(O)=C(C#N)c3nc4ccccc4[nH]3)nn2c1=O`, the inhibition was -7.27%.

`CCOC(=O)c1ccccc1OC(=O)Oc1ccccc1C(=O)OCC`: the inhibition is 24%.

Turning to `O=S(=O)(NCCNS(=O)(=O)c1ccccc1)c1ccccc1`, the inhibition was 11.2%.

`Cc1ccc(CNS(=O)(=O)CCNC(=O)c2ccccc2)cc1`: the inhibition was -8.66%.

As to `O=C(CNCc1ccc(Cl)cc1)Nc1cccc(C(=O)O)c1`, the inhibition was 2.1%.

As to `CC(=O)N(OCc1ccc(OC(C)C)c(Cl)c1)C(C)=O`, the inhibition was -2.52%.

Consider `N#Cc1ccc(Oc2ccc(C(F)(F)F)cc2NC(=O)c2ccc(F)cc2)cc1`, for which the inhibition was -2.39%.

For the origin of these results see PubChem BioAssay AID488899 (Broad Institute, 2010).
